# From PubChem
# eIF4H inh: inhibitors of RNA binding by human eIF4H; actives 0.94% (n = 290,000); eIF4H fluorescence polarization binding assay; inhibition, % at 35 µM;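 note: calls also rest on retests at 20 µM and on dose response follow-up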
# ALR inh: inhibitors of human sulfhydryl oxidase ALR; purified ALR, DTT oxidation, H2O2 HRP-luminol luminescence; inhibition, % (no concentration beside the values); actives 3.8% (n = 290,000); P55789;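 active = mean replicate inhibition above about 79%, with every replicate also reaching it, limit read from the data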
# PABP1 MLLE inh: inhibitors of microRNA-mediated deadenylation, human PABP1 MLLE binding. P11940. GST-MLLE / FITC-PAM2 fluorescence polarization. inhibition, % at 20 µM. actives 0.36% (n = 360,000); in the data active = inhibition above about 35%, passing the limit was not always enough;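 note: plate controls were DMSO wells with GST-MLLE for no effect and wells lacking GST-MLLE protein for full effect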
# Target sequence (P11940 whole entry, looked up): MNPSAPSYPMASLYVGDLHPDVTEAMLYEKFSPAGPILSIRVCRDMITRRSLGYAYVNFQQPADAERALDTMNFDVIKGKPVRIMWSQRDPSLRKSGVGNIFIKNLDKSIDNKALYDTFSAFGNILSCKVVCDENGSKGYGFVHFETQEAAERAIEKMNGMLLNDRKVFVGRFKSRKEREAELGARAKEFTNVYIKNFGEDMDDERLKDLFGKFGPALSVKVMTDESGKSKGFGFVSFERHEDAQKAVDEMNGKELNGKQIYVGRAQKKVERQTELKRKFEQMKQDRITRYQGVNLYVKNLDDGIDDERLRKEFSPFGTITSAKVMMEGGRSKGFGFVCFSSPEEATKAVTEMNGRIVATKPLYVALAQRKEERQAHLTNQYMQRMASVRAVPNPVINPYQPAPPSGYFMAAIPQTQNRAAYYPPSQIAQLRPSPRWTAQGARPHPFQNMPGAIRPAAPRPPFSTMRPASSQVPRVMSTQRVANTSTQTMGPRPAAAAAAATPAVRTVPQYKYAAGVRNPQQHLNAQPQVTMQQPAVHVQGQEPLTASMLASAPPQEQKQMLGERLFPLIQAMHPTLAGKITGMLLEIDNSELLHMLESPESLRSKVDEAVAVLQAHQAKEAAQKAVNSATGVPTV
# PABP polyA inh: blocks human PABP binding to poly(A) RNA | P11940 | actives 1% (n = 290,000) | fluorescence polarization | inhibition, % at 35 µM;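 note: calls also rest on retests at 20 µM and on dose response follow-up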
# Efflux pump mplx: antifungal efflux pump inhibition, Nile Red retention; S. cerevisiae Candida pump triplex; inhibition, % at 10 µM; AID 485275; actives 0.44% (n = 330,000);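 active = plate passing quality check with inhibition over a set limit, or well fluorescence over plate mean plus 4 SD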;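 note: Nile Red retained in pooled yeast measured as flow cytometry median fluorescence; 0% = buffer negative control and 100% = Enniatin B positive control; higher means more Nile Red kept so more efflux inhibition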
# UBC9 SUMO inh: SUMOylation inhibition; actives 0.36% (n = 290,000); inhibition, % at 35 µM; AID 2006; HTRF SUMOylation assay, SAE1/SAE2 + UBC9, in vitro; P63279; in the data active = inhibition above about 50%, passing the limit was not always enough
# Active calls of the source: *; i = inactive; nt = no result shown. Most compounds without a hit are left out; they make up all but 4.7% or so of the library. Unless noted, the rule behind the calls is not given here.
SMILES,eIF4H inh,ALR inh,PABP1 MLLE inh,PABP polyA inh,Efflux pump mplx,UBC9 SUMO inh
COCCn1c(SCC(=O)Nc2cccc(F)c2)nc2c(c1=O)SCC2,-18,99*,13,-4,0,4
COc1cccc(NC(=O)NNC(=O)CCc2ccc(O)c(O)c2)c1,3,99*,-6,-18,0,23
O=c1[nH]c(N/N=C/c2ccc(O)cc2)nc2ccccc12,-2,95*,-47,-3,0,13
Cc1ccc(C)c(S(=O)(=O)Nc2ccc(O)c3ccccc23)c1,-2,85*,25,3,0,67
CSc1ccc(CN2CCC(C)(Oc3ccc(F)cc3)C2)cc1 (configuration not stated),nt,nt,12,nt,nt,nt
Cc1cc(C(=O)CSc2nnc(NCc3ccccc3)s2)c(C)n1C,-9,8,9,-4,0,6
COc1ccc(Nc2ccc(Nc3ccc(OC)cc3)nn2)cc1,-2,-11,0,-8,0,2
CCCCCOCC1CC(C/C(C)=N/NC(N)=O)(C(=O)OCC)C(=O)O1 (configuration not stated),3,-6,-4,10,0,-7
O=C(O)c1c(-c2ccccc2)oc2ccc(O)cc12,-5,10,-11,6,0,18
COc1cc(-c2nc3cccc(C)n3c2NCC2CCCO2)ccc1O (configuration not stated),0,99*,23,6,0,25
Cc1cc(C)c2c(c1)NC(c1cc3c(cc1Br)OCO3)C1CC=CC21 (configuration not stated),-7,nt,-10,-8,0,3
CCC12CCCN3CCC4(C(=C(C(=O)OC)C1)Nc1ccccc14)C32 (configuration not stated),17,nt,-99,57*,nt,20
C=CCn1c(N)c(C(=O)N2CCN(C)CC2)sc1=S,-1,99*,25,-6,0,-2
Cc1ccc(-c2nc(SC(C)C(=O)c3c(N)n(C)c(=O)n(C)c3=O)n[nH]2)cc1 (configuration not stated),nt,50,-4,nt,0,nt
Cc1ccc(C(=O)Nc2nc(-c3ccccn3)cs2)s1,nt,87*,14,nt,1,nt
COc1ccc(N2CCN(C(=O)c3cc([N+](=O)[O-])ccc3N3CCN(CCO)CC3)CC2)cc1,-6,11,-19,-6,0,27
CN(/N=C/c1c[nH]c2ccccc12)c1cnn(-c2ccc(F)c(Cl)c2)c(=O)c1Cl,78*,-8,-92,70*,0,26
Cc1oc2cc3oc(=O)c(CC(=O)N[C@@H](C)C(=O)NC(Cc4ccc(Cl)cc4)C(=O)O)c(C)c3cc2c1C (some centres not stated),-5,98*,5,17,0,26
CCOC(=O)c1sc(N)c(C#N)c1CSc1nc2ccc(OCC)cc2[nH]1,6,6,-106,9,0,5
COc1cc(/C=N/n2c(COc3ccccc3)n[nH]c2=S)cc(Br)c1O,6,97*,13,5,0,1
Cn1cccc1CC(=O)N/N=C/c1ccc([N+](=O)[O-])cc1,-12,99*,17,5,0,20
CCCCCCn1c(=O)[nH]c2nc3cc(N)c(C)cc3nc2c1=O,65,nt,i,3.5*,nt,24
Cn1c(C=O)c(-c2ccc3cc[nH]c3c2)c2ccccc21,nt,-6,-2,nt,0,nt
CN(C(=S)NC(=O)C1CC1)c1ccc(O)cc1,nt,97*,4,nt,0,nt
COC(C(=O)Nc1cccc([N+](=O)[O-])c1)c1ccccc1 (configuration not stated),-3,-1,23,4,0,12
SMILES,eIF4H inh,ALR inh,PABP1 MLLE inh,PABP polyA inh,Efflux pump mplx,UBC9 SUMO inh
CC(C)NC(=O)CSc1c2c(nc3ccccc13)CCCC2,-2,76*,10,-10,0,10
O=C(NCC1CC1)c1ccc(-c2cn[nH]c2)c2ccoc12,nt,nt,2,nt,nt,nt
COc1ccccc1OCC(=O)Sc1ccc(C)cc1,-13,98*,36*,69,0,-1
O=C(Nc1nc2ccccc2s1)c1cc(-c2ccco2)nc2ccccc12,-4,5,10,-11,0,17
O=S(=O)(Nc1nccs1)c1ccc(NCc2cc(Br)cc(Br)c2O)cc1,-6,2,2,37,0,-4
O=S(=O)(c1cccs1)N1CN(Cc2cccs2)c2nc3ccccc3nc21,0,-22,-13,-5,0,-8
CSCCCNC(=S)Nc1ccc(N2CCOCC2)cc1,-3,95*,-23,8,0,15
CCCCN(C(=O)CSc1nnc2ccccn12)c1c(N)n(Cc2ccccc2)c(=O)[nH]c1=O,12,-5,14,6,0,11
